# Data taken from article PMC5540273 (PLoS ONE, 2017).
# Tests used:
# Conditions in all cases: concentration: 1 μM, replicates: in singlicate; n = 1
# RIOK1 = tested on: RIOK1
# RIOK2 = tested on: RIOK2
# RIOK3 = tested on: RIOK3
# RIPK1 = tested on: RIPK1
# RIPK2 = tested on: RIPK2
# RIPK4 = tested on: RIPK4
# RIPK5 = tested on: RIPK5
# ROCK1 = tested on: ROCK1
# ROCK2 = tested on: ROCK2
# ROS1 = tested on: ROS1
# 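Also: KINOMEscan kinase panel screen.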
Structure (SMILES),%Inh (RIOK1) [%],%Inh (RIOK2) [%],%Inh (RIOK3) [%],%Inh (RIPK1) [%],%Inh (RIPK2) [%],%Inh (RIPK4) [%],%Inh (RIPK5) [%],%Inh (ROCK1) [%],%Inh (ROCK2) [%],%Inh (ROS1) [%]
CN(c1ccc(F)c(NC(=O)c2cccc(OC(C)(C)C#N)c2Cl)c1)c1ccc2nc(NC(=O)C3CC3)sc2n1,0,71,27,0,36,2,0,0,0,0
CC(C)NCC(Cc1ccccc1)NC(=O)c1cc(Br)c(-c2ccnc3[nH]ccc23)s1.Cl.Cl (stereo not drawn) [GSK1383281],72,84,60,0,0,15,9,99.6,99.6,46
Cn1cc(-c2ccc3c(c2)CCN3C(=O)Cc2cc(F)cc(C(F)(F)F)c2)c2c(N)ncnc21 [GSK2635225],21,2,26,100,59,0,0,3,6,29
COC(=O)Nc1nc2ccc(Oc3ccc(CC(=O)Nc4cc(C(F)(F)F)ccc4F)cc3)cc2[nH]1 [GW680903],0,0,8,84,48,8,0,31,12,0
CN(C)CCNS(=O)(=O)c1ccc(-c2ccnc3[nH]ccc23)cc1 [GSK977620],78,78,64,0,0,3,0,99.6,98.3,48
COc1cccc(CC(=O)N2CCc3cc(-c4cn(C)c5ncnc(N)c45)ccc32)c1 [GSK2608899],20,20,17,100,35,0,58,23,5,9
COc1ccc(C)c(Nc2ccnc(Nc3ccc(-c4cnc[nH]4)cc3)n2)c1.Cl [GW784041],36,6,34,13,100,0,0,0,0,3
COc1cccc(-c2nc(-c3ccccc3)[nH]c2-c2ccncc2)c1 [SB-610250],18,0,0,0,75,11,0,24,13,0
Fc1cc(Cl)ccc1Nc1ccnc2cc(-c3ccc(CN4CCSCC4)o3)ccc12 [GW560106],9,0,0,0,94.7,0,0,29,32,20
